High-throughput results deposited in PubChem by National Center for Advancing Translational Sciences (NCATS).
L3MBTL1 inh = L3MBTL1 (human) inhibition. AlphaScreen L3MBTL1–H3K9me1 peptide binding. Q9Y468. Potency, µM (highest dose often 57.1 µM), most hits filed as inhibitors. 0.66% of 230,000 active; note: nearly all actives have a fitted effect of over 60% in size
Target sequence (Q9Y468 whole entry, looked up): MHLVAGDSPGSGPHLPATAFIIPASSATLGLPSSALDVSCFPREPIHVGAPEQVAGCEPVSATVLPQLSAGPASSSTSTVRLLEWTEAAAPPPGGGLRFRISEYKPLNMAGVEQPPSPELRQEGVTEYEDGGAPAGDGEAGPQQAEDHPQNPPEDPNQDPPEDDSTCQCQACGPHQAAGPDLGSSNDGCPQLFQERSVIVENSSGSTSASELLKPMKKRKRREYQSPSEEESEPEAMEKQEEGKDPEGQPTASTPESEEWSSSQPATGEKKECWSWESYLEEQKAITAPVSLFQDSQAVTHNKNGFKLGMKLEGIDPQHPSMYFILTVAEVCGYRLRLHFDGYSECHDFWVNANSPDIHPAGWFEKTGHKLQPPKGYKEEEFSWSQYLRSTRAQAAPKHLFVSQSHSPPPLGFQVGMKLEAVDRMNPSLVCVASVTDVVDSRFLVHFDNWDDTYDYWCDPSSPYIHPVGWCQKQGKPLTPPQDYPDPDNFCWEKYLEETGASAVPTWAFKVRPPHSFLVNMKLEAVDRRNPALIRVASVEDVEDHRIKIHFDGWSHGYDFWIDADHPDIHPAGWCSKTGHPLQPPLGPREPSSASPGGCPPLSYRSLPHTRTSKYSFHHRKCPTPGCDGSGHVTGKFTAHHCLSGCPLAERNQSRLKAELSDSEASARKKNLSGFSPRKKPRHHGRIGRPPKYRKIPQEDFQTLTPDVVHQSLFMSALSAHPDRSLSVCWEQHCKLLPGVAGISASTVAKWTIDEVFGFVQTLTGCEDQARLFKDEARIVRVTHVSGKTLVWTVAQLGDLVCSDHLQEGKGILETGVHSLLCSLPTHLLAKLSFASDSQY
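AlphaScreen proximity signal between nickel-chelate acceptor and streptavidin donor beads (final 10 ug/mL) reports binding of 50 nM L3MBTL1 to 75 nM biotin-H3 K9me1 peptide; complex incubated with compounds 30 min at room temperature; cefsulodin titration as control.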
Eya2 phos inh = inhibitors of human Eya2 phosphatase activity | recombinant Eya2, OMFP fluorescence dephosphorylation (OMFP is methylfluorescein phosphate) | Potency, µM (titrated, usually from 76.9 µM), most hits filed as inhibitors | 0.006% of 330,000 active | AID 488837
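Eya2 protein (added as 0.2 uM solution) was preincubated with compound for 10 min at ambient temperature in 50 mM HEPES pH 7.5, 50 mM NaCl, 5 uM MgCl2, 0.05% BSA, 1 mM DTT. OMFP (added at 50 uM) then reacted 10 min; fluorescence read at 485/525 nm.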
MBNL1-CUG inh = blocks human MBNL1 binding to CUG repeat RNA | Potency, µM (series often up to 57.5 µM), actives largely listed as inhibitors | Q9NR56 | TR-FRET MBNL1-His/biotin-(CUG)12 binding, 665/545 ratio | 0.036% of 280,000 active; active = well fitted inhibition curve with a large enough effect in the signal ratio, with a control signal flat, not every such curve was filed as active; inconclusive = small, poorly fitted or top-dose-only effect, or effect the other way, or a change in a side signal; inactive = no such curve, though single readings can be large or run the other way; the % refers to the signal ratio
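Ratiometric TR-FRET (665 over 545 nm, excitation 340 nm) tracks disruption of MBNL1-His/biotin-(CUG)12 complex after 60 min at room temperature, with compounds at 92 nM to 58 uM final.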
Six1-Eya2 blk = inhibitors of human Six1/Eya2 interaction | activity change, % (no concentration beside the values) | AlphaScreen GST-Six1/His-Eya2 binding, biochemical; active compounds read low | 0.56% of 360,000 active | Q15475+O00167; in the data active = activity change below about -65%; inconclusive = mostly about -30% to -63%
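Six1/Eya2 binding was read as AlphaScreen signal after compounds were pinned into GST-Six1 plus His-tagged Eya2 (5X stock 250/500 nM) in pH 8.0 Tris/NaCl/TCEP buffer, beads added, then incubated 1 h, 37 C, dark.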
CBFb-RUNX1 inh = inhibitors of human CBF-beta and RUNX1 interaction | Q01196+Q13951 | AlphaScreen CBFb-His/RUNX1-biotin binding, biochemical | Potency, µM (top dose mostly 59.8 µM), actives largely listed as inhibitors | 230,000 tested, under 10 active | AID 1477
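Inhibition was taken as any reduction in AlphaScreen signal from the CBF-beta–RUNX1 pair (His and biotin tags, 30 nM each), measured after compound (15 min) and bead (90 min) incubations at room temperature.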
CtBP-E1A blk = inhibitors of CtBP/E1A interaction | AlphaScreen GST-E1A/His-CtBP binding, 1536-well; active compounds read low | activity change, % (test concentration not listed) | 0.49% of 340,000 active; in the data active = activity change below about -65%; inconclusive = mostly about -30% to -63%
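AlphaScreen with 125 nM GST-E1A and 125 nM His-CtBP (5X stocks) in Tris pH 8.0, 300 mM NaCl, BSA, Tween 20, TCEP. Compounds preincubated 2 h at 37 deg C, then glutathione donor/nickel acceptor beads added for 1 h at 37 deg C in dark.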
Of the large screens only hits and unclear results are named; the others gave an inactive call. Rows were chosen to be rich in hits. Some 0.89% of all compounds tested hit in one or more screens of this group. Unless noted, calls come from the whole dose curve; as a rule, active = well fitted curve in the direction sought with a large enough effect; inconclusive = small, poorly fitted or top-dose-only effect, or another doubt; inactive = no such curve, though single readings can be large; an effect the other way counts as inactive or inconclusive.

CN(C)c1ccc(NC(=S)c2ccccn2)cc1	L3MBTL1 inh 31.6µM, MBNL1-CUG inh inconclusive, Six1-Eya2 blk -88.4, CtBP-E1A blk -73.9
COc1ccccc1CNC(=O)C[C@@H]1C[C@H]2c3cc(NC(=O)c4ccc5c(c4)OCO5)ccc3O[C@H]2[C@@H](CO)O1	none (no result: L3MBTL1 inh, Eya2 phos inh, MBNL1-CUG inh, CBFb-RUNX1 inh)
Cc1ccc(NC(=O)COc2ccccc2C(=O)NCc2ccccc2)cc1	none (no result: MBNL1-CUG inh, CBFb-RUNX1 inh)
CCCS(=O)(=O)NC(=O)C1(C)CCN(C(=O)CSc2ccccc2)C1 (stereo not drawn)	none (no result: L3MBTL1 inh, Eya2 phos inh, MBNL1-CUG inh, CBFb-RUNX1 inh)
O=C(CSc1ccccn1)N/N=C/c1cc([N+](=O)[O-])ccc1O	MBNL1-CUG inh inconclusive, Six1-Eya2 blk -88.5 (no result: L3MBTL1 inh, CtBP-E1A blk)
C=CCOC(=O)N[C@H](C[N+](=O)[O-])c1ccccc1	none (no result: L3MBTL1 inh, Eya2 phos inh, MBNL1-CUG inh, Six1-Eya2 blk, CtBP-E1A blk)
O=C(Cc1c(Sc2ccccc2)c2ccccc2n1Cc1ccccc1)NCCO	none
CCCCN1C(=O)C(=O)N(CC(=O)Nc2ccccc2C(=O)OCC)C1=O	CtBP-E1A blk -98 (no result: L3MBTL1 inh, CBFb-RUNX1 inh)
COc1ccccc1N1CCN(C(=O)CN(C)S(=O)(=O)c2cc(C)ccc2OC)CC1	none
CCOc1ccccc1/C=N/NC(=O)c1c(C)nc2ccc(Br)cn12	none (no result: L3MBTL1 inh, CBFb-RUNX1 inh)
CCOc1cccc(/C=N/NC(=O)c2cc(C3CC3)[nH]n2)c1O	Six1-Eya2 blk -86.3 (no result: L3MBTL1 inh, CBFb-RUNX1 inh, CtBP-E1A blk)
COC(=O)c1c(C)[nH]c(C=O)c1-c1ccccc1	none (no result: MBNL1-CUG inh)
Cc1cc(/C=C\c2ccc3cc(N(C)C)ccc3[n+]2C)c(C)n1-c1ccccc1	L3MBTL1 inh 32µM (no result: MBNL1-CUG inh)
Nc1n[nH]c(-c2ccccc2)n1	none
NC(=S)N/N=C/c1ccccc1OC(=O)/C=C/c1ccccc1	Six1-Eya2 blk inconclusive, CtBP-E1A blk -93.3 (no result: L3MBTL1 inh, CBFb-RUNX1 inh)
COC(=O)c1c(Cl)c2n3ccccc3c(C)c(-c3ccccc3)c-2c1C(=O)OC	L3MBTL1 inh inconclusive, MBNL1-CUG inh inconclusive, Six1-Eya2 blk -68, CtBP-E1A blk inconclusive
COCc1c(C(=O)N/N=C\c2ccccn2)nnn1-c1nonc1N	Six1-Eya2 blk -74.3, CtBP-E1A blk -69.7 (no result: L3MBTL1 inh, CBFb-RUNX1 inh)
O=C(N/N=C/c1cccc([N+](=O)[O-])c1O)C(O)(c1ccccc1)c1ccccc1	MBNL1-CUG inh inconclusive (no result: CBFb-RUNX1 inh, CtBP-E1A blk)
COc1ccc(S(=O)(=O)N(CC(=O)NCC2CCCO2)c2ccc(F)cc2)cc1OC (stereo not drawn)	none
CNc1nc(-c2ccccn2)nnc1-c1ccccc1	Six1-Eya2 blk -93, CtBP-E1A blk -95 (no result: L3MBTL1 inh, CBFb-RUNX1 inh)
O=C(CSc1ccccn1)N/N=C/c1ccccc1[N+](=O)[O-]	MBNL1-CUG inh inconclusive, CBFb-RUNX1 inh inconclusive
Cc1ccc(Cc2c(-c3ccc(C#N)cc3)nc3c4ccccc4ccn23)cc1	none (no result: L3MBTL1 inh, Eya2 phos inh, MBNL1-CUG inh, CBFb-RUNX1 inh)
CCOc1ccc(Br)cc1CNc1ccc2c(c1)OCCO2	L3MBTL1 inh inconclusive, Six1-Eya2 blk -77.0, CBFb-RUNX1 inh inconclusive, CtBP-E1A blk inconclusive
CSCCC(C(=O)NC1CCCC1)n1c(C2CCCC2)nc2ccccc21 (stereo not drawn)	none (no result: L3MBTL1 inh, Eya2 phos inh, MBNL1-CUG inh, CBFb-RUNX1 inh)
COC(=O)c1c(C(=O)OC)c2ccccn2c1C(=O)c1ccccc1	none (no result: CBFb-RUNX1 inh)
COc1cc(/C=N\NC(=O)c2ccc(Cn3nc([N+](=O)[O-])c(Cl)c3C)o2)ccc1O	MBNL1-CUG inh inconclusive, Six1-Eya2 blk -83, CtBP-E1A blk -84 (no result: L3MBTL1 inh)
COC(=O)c1cc2c(-c3ccccc3)c(C)c3ccccn3c-2c1C(=O)OC	Six1-Eya2 blk -69, CtBP-E1A blk inconclusive (no result: L3MBTL1 inh, CBFb-RUNX1 inh)
O=C1CC(c2ccccc2)CC(O)=C1C=NCCN1CCN(Cc2ccccc2)CC1 (stereo not drawn)	none
COc1ccc(CCn2c(=N)c(C(=O)NCc3ccco3)cc3c(=O)n4ccccc4nc32)cc1	MBNL1-CUG inh inconclusive, Six1-Eya2 blk -75, CtBP-E1A blk -83
